Assay outcomes deposited in PubChem BioAssay by Sanford-Burnham Center for Chemical Genomics.
An excerpt weighted towards active compounds, which were near 31% of everything screened.
CYP2C19 act – human CYP2C19 activators, primary screen, biochemical, luminescence. AID 1025, 2008. activation factor at 5 µM. recombinant CYP2C19, luciferin-H EGE luminescence; active compounds read high; 0 = fully inhibited enzyme, 1 = untreated enzyme. 96,000 tested, under 10 active;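 active = activation factor of at least 2 at 5 µM in the primary screen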;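 also: 0 = wells with 2.5 mM tranylcypromine and 1 = vehicle-only wells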
PLAP activator – PLAP enzyme activators, biochemical, luminescence, HTS | AID 696, 2007 | hit rate 1.2% among 96,000 | activation fold at 20 µM | Alkaline phosphatase, placental type (Homo sapiens), P05187 | purified PLAP enzyme, luminescent substrate read-out; active compounds read high; in the data active = activation fold above about 2
Target sequence (P05187 whole entry, looked up): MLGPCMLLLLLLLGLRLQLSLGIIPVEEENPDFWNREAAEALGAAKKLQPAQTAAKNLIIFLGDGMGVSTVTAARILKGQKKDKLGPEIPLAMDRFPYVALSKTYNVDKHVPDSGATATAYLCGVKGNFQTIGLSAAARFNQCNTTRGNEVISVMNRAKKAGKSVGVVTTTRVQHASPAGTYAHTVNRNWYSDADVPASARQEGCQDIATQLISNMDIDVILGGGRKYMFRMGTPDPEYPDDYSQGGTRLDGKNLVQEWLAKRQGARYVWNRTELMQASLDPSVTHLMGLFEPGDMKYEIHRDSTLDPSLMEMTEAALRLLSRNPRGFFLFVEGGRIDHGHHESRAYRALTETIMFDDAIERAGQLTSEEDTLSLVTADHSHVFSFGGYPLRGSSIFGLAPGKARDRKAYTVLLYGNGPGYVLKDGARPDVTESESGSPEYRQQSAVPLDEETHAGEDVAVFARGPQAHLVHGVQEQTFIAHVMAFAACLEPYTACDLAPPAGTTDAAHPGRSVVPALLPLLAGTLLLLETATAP
CYP2C9 inhib – blockers of cytochrome P450 2C9 activity – biochemical, luminescence, ADME assay, primary screen; P11712; CYP2C9 Supersomes, luciferin-H conversion; inhibition, % at 5 µM; hit rate 20% among 96,000; AID 777, 2007;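 active = blocking of liver enzyme CYP2C9 beyond about 50% at 5 µM, limit read from the data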
CYP2C9 activ – human CYP2C9 activators, primary screen, biochemical, luminescence. AID 1024, 2008. activation factor at 5 µM. recombinant CYP2C9, luciferin-H conversion; active compounds read high; factor 1 = untreated enzyme, 0 = blocked. hit rate 1.4% among 96,000;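 active = activation factor of 2 or more for CYP2C9 at a 5 µM dose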;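 also: 0 = sulfaphenazole-blocked wells and 1 = vehicle-only wells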
CYP2C19 inhib – blockers of cytochrome P450 2C19 activity – biochemical, luminescence, ADME assay, primary screen; hit rate 21% among 96,000; P33261; inhibition, % at 5 µM; CYP2C19 Supersomes, luciferin-H EGE luminescence, 30 min;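 active = CYP2C19 inhibition above a set limit at 5 µM in the primary screen, cut at about 50% in these data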;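 also: plate controls were negative control wells for no effect and 2.5 mM tranylcypromine positive control for full effect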
* = called active by the depositor.

SMILES	CYP2C19 act	PLAP activator	CYP2C9 inhib	CYP2C9 activ	CYP2C19 inhib
O=C(CCc1ccccc1)Nc1ccc2c(c1)OCCO2	1	0.8	20	0.8	5
O=C(CSc1cccs1)Nc1ccc2ccccc2c1	0.4	1	64*	0.4	60*
O=C(Nc1ccc2c(c1)OCCO2)c1ccc(Br)o1	0.7	1	11	0.9	33
O=C(C1CCN(S(=O)(=O)c2cccc3nsnc23)CC1)N1CCCc2ccccc21	0.9	1.2	4	1	11
CC(=O)NCC(=O)N(C)C(C(=O)Nc1ccc(C(C)C)cc1)c1ccccc1 (stereo unspecified)	1	1.4	6	0.9	-5
Cc1ccc(NC(=O)CN(C)C(=O)CSc2n[nH]c(N)n2)cc1	1	1.2	7	0.9	-1
Cc1cc(C(=O)OCC(=O)NC(C)C)c(C)o1	0.7	0.9	-7	1.1	30
COc1ccccc1C(=O)NC(CCSC)C(=O)NCC(c1ccco1)N(C)C (stereo unspecified)	0.3	1.6	67*	0.3	69*
N#CCCn1cc(/C=N/NC(=O)c2ccncc2)c(-c2ccccc2)n1	0.5	1.7	68*	0.3	53*
O=C(NCc1ccco1)Nc1ccc(Br)cc1	0.4	0.8	64*	0.4	64*
O=C1COc2ccc(C(=O)COC(=O)CCc3ccc(S(=O)(=O)N4CCOCC4)cc3)cc2N1	1	1	20	0.8	-5
C=CCc1cccc2cc(C(=O)N3CCN(C(=O)c4ccco4)CC3)c(=O)oc12	1.1	1.3	-125	2.3*	-7
COC(=O)COc1ccc(S(=O)(=O)Nc2ccc3c(c2)OCCO3)cc1Cl	0	1.1	92*	0.1	98*
COc1ccccc1NC(=O)N1CCCC1C(=O)NC1CCCCC1 (stereo unspecified)	0.8	1	-7	1.1	18
CCC(C)Oc1cccc(C(=O)Nc2ccccc2N2CCOCC2)c1 (stereo unspecified)	0.3	1.2	73*	0.3	68*
O=C(Cc1coc2ccc3ccccc3c12)N1CCc2ccccc21	1	0.9	-57	1.6	1
COc1ccc(OC)c(NC(=O)Nc2cccc3ccccc23)c1	0.9	0.8	39	0.6	6
Cc1ccc(N2CC(C(=O)NCC3CCCO3)CC2=O)cc1Cl (stereo unspecified)	1	1	-162	2.6*	2
CCCCC1CC1C(=O)Nc1ccc(OC)c(OC)c1 (stereo unspecified)	0.1	1.2	59*	0.4	92*
O=C(C1CC1)N(CCN(Cc1ccccc1)C(=O)C1CC1)Cc1ccccc1	0.5	1.2	28	0.7	54*
CCC1CCCCN1C(=O)CSc1nnc(-c2ccc3c(c2)OCCO3)o1 (stereo unspecified)	0	1.6	80*	0.2	99*
Cc1ccc(C(=O)NC(=S)Nc2cc(-c3nc4ccccc4s3)ccc2C)cc1	0.7	0.9	31	0.7	25
Cn1c(C(=O)N2CCN(c3nc4ccccc4s3)CC2)cc2sccc21	1.1	1	-23	1.2	-7
Cc1sc2nc(CN3CCOCC3)nc(NS(=O)(=O)c3ccc4c(c3)OCCO4)c2c1C	0.7	1.6	80*	0.2	31
Cn1c(CSc2nnc(SCc3ccccc3)s2)nc2ccccc21	0.4	0.7	19	0.8	60*
SMILES	CYP2C19 act	PLAP activator	CYP2C9 inhib	CYP2C9 activ	CYP2C19 inhib
CCOc1ccccc1NC(=O)C1CCCN(S(=O)(=O)c2ccc(OC)c(C)c2)C1 (stereo unspecified)	0.1	1	5	0.9	93*
COCCN1C=C(C(=O)OC)C(c2cc(Br)c(OC)c(OC)c2)C(C(=O)OC)=C1	0.5	1.8	91*	0.1	45
O=C(NCc1cccs1)c1csc2c1CCCCC2	0.7	1.1	-150	2.5*	31
Cc1ccc2c(c1)cc(CN(Cc1ccc3c(c1)OCO3)C(=O)c1cnccn1)c1nnnn12	0.6	1.5	48	0.5	38
CCOC(=O)Cn1c(=O)oc2cc(S(=O)(=O)N(CCN(C)C)Cc3ccccc3)ccc21	1	1.3	9	0.9	-4
COC(=O)N1CCN(c2ccc(OC)cc2)CC1	0.6	1.2	-9	1.1	45
COc1ccc2c(c1)c(C(=O)CN1CCC(C(N)=O)CC1)c(C)n2C	1	1	12	0.9	-1
COc1ccccc1S(=O)(=O)Cc1ccc(C(=O)NC2CCCCC2)o1	0.9	1	7	0.9	7
